Laboratory results published in article PMC7862700, “An all-to-all approach to the identification of sequence-specific readers for epigenetic DNA modifications on cytosine”.

Assays:
Test in all cases: DAPPL (digital affinity profiling via proximity ligation, sequencing); 10 mM Tris-HCl pH 7.5, 50 mM NaCl, 1 mM DTT, 4% glycerol, room temperature, 30 min; GST-TFs on glutathione beads, 16-mer random dsDNA library, 0.1% formaldehyde crosslink after washing; high values mean tight binding
Conditions in all cases: protein: recombinant; tags: N-terminal GST; dsDNA, one strand shown
[1] = molecular target: T1, ERF (Homo sapiens, UniProt P50548 1-548)
T1 sequence: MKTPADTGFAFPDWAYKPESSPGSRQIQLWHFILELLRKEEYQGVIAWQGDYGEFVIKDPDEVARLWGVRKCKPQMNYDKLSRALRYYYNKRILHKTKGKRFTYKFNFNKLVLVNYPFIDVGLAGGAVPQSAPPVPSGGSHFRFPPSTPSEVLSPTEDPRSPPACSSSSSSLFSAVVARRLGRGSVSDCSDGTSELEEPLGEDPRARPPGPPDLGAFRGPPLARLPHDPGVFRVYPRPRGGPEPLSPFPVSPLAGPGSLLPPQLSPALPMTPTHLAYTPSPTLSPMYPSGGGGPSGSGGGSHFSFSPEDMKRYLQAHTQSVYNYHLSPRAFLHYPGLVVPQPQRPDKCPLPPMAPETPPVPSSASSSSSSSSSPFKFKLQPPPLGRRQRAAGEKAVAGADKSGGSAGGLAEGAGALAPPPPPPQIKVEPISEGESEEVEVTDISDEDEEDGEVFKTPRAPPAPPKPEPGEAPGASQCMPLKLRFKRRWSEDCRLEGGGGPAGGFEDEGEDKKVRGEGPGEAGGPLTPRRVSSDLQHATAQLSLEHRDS
In short: (§1)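 Binding signal is each hexamer's read frequency for a factor divided by its frequency in the tag-only sample. The factors were GST-fused human transcription factors from yeast, captured on glutathione beads, DNA-barcoded and pooled with that sample. Pools were incubated with 200 nmole of a random double-stranded 16-mer DNA library in Tris/NaCl/DTT/glycerol buffer at room temperature for 30 min, then washed, crosslinked with 0.1% formaldehyde, proximity-ligated with BsaI/T4 ligase (1 h, 37 °C), PCR-amplified and sequenced on an Illumina NextSeq500.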

[2] = molecular target: T2, ETV3L (Homo sapiens, UniProt Q6ZN32 1-361)
T2 sequence: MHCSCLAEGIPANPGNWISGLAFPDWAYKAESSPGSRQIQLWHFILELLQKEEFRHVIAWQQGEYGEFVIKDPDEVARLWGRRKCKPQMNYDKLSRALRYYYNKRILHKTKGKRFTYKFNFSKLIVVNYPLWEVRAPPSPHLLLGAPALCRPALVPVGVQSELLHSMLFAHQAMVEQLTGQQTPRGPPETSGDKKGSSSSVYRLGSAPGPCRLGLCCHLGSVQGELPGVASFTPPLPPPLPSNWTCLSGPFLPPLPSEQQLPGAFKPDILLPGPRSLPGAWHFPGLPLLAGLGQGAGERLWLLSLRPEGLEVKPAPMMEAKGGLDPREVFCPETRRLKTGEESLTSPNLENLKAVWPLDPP
In short: as §1

[3] = molecular target: T3, ETS2 (Homo sapiens, UniProt P15036 1-469)
T3 sequence: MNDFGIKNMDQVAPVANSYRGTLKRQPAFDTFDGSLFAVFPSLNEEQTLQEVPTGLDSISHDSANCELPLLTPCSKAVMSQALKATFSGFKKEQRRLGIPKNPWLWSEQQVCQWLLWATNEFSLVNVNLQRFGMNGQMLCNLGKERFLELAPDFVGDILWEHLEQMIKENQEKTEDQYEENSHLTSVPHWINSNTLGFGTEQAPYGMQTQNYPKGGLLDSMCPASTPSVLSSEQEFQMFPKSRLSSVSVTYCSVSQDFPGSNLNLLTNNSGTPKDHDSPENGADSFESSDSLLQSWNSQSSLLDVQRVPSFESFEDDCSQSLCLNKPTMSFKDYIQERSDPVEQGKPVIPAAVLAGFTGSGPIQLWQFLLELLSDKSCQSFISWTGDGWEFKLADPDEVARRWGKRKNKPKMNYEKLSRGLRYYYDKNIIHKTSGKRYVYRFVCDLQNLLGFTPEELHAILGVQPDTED
In short: as §1

[4] = molecular target: T4, SPDEF (Homo sapiens, UniProt O95238 1-335)
T4 sequence: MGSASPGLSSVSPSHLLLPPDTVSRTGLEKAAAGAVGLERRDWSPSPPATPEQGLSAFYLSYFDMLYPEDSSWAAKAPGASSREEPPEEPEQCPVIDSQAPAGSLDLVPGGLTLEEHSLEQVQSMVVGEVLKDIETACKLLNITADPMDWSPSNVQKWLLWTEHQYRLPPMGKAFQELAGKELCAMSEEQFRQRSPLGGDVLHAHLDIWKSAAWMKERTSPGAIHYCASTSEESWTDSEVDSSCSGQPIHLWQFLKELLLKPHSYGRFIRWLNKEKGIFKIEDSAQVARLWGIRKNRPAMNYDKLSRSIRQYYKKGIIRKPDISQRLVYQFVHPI
In short: as §1

[5] = molecular target: T5, ETV7 (Homo sapiens, UniProt Q9Y603 1-341)
T5 sequence: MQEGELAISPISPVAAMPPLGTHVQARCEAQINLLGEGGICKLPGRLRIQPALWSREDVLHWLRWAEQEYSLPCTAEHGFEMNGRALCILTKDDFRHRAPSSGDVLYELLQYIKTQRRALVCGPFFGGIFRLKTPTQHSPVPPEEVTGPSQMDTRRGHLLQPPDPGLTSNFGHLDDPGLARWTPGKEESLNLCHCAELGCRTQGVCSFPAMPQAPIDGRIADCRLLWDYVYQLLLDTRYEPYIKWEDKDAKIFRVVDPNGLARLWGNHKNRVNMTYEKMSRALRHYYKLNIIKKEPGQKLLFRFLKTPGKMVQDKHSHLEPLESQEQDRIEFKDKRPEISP
In short: as §1

[6] = molecular target: T6, ELF5 (Homo sapiens, UniProt Q9UKW6-2 1-255)
T6 sequence: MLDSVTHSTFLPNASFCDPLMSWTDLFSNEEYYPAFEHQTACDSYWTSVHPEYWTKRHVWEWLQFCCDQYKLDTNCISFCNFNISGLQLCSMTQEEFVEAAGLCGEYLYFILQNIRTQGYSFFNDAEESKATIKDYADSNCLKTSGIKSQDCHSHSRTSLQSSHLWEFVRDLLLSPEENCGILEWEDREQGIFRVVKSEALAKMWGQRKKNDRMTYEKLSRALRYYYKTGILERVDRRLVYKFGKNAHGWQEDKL
In short: as §1

[7] = molecular target: T7, ETV3 (Homo sapiens, UniProt P41162-2 1-143)
T7 sequence: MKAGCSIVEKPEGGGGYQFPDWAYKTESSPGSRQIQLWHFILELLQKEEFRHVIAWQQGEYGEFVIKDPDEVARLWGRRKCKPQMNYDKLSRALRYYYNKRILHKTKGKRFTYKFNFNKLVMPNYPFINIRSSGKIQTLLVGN
In short: as §1

[8] = molecular target: ETV6 (Homo sapiens, UniProt P41212 1-452)
Sequence of ETV6 (P41212 whole entry): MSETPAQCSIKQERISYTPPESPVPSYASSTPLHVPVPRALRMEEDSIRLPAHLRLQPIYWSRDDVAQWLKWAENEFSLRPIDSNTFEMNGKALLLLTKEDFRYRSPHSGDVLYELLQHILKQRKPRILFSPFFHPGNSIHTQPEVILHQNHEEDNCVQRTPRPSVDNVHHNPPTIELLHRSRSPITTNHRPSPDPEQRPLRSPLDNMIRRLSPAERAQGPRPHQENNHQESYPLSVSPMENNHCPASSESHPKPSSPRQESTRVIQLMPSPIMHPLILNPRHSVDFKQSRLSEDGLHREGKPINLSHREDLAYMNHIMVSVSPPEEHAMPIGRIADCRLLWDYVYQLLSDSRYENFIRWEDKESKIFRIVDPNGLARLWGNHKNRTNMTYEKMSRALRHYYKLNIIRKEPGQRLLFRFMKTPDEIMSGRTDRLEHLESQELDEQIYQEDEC
In short: as §1

| Sequence | binding signal [1] | binding signal [2] | binding signal [3] | binding signal [4] | binding signal [5] | binding signal [6] | binding signal [7] | binding signal [8] |
| --- | --- | --- | --- | --- | --- | --- | --- | --- |
| GAATAA | 1.23 fold enrichment (6-mer frequency, TF over GST control) | 1.15 fold enrichment (6-mer frequency, TF over GST control) | 1.09 fold enrichment (6-mer frequency, TF over GST control) | 1.09 fold enrichment (6-mer frequency, TF over GST control) | 1.07 fold enrichment (6-mer frequency, TF over GST control) | 1.05 fold enrichment (6-mer frequency, TF over GST control) | 1.06 fold enrichment (6-mer frequency, TF over GST control) | 1.16 fold enrichment (6-mer frequency, TF over GST control) |
| CTCGAT | 1.37 fold enrichment (6-mer frequency, TF over GST control) | 1.44 fold enrichment (6-mer frequency, TF over GST control) | 1.36 fold enrichment (6-mer frequency, TF over GST control) | 1.22 fold enrichment (6-mer frequency, TF over GST control) | 1.31 fold enrichment (6-mer frequency, TF over GST control) | 1.22 fold enrichment (6-mer frequency, TF over GST control) | 1.36 fold enrichment (6-mer frequency, TF over GST control) | 1.3 fold enrichment (6-mer frequency, TF over GST control) |
| GTACTT | 1.64 fold enrichment (6-mer frequency, TF over GST control) | 1.87 fold enrichment (6-mer frequency, TF over GST control) | 2.02 fold enrichment (6-mer frequency, TF over GST control) | 2.57 fold enrichment (6-mer frequency, TF over GST control) | 2.11 fold enrichment (6-mer frequency, TF over GST control) | 2.51 fold enrichment (6-mer frequency, TF over GST control) | 1.97 fold enrichment (6-mer frequency, TF over GST control) | 2.47 fold enrichment (6-mer frequency, TF over GST control) |
| TATGTA | 1.36 fold enrichment (6-mer frequency, TF over GST control) | 1.29 fold enrichment (6-mer frequency, TF over GST control) | 1.38 fold enrichment (6-mer frequency, TF over GST control) | 1.35 fold enrichment (6-mer frequency, TF over GST control) | 1.35 fold enrichment (6-mer frequency, TF over GST control) | 1.26 fold enrichment (6-mer frequency, TF over GST control) | 1.25 fold enrichment (6-mer frequency, TF over GST control) | 1.28 fold enrichment (6-mer frequency, TF over GST control) |
| CGATGG | 1.18 fold enrichment (6-mer frequency, TF over GST control) | 1.34 fold enrichment (6-mer frequency, TF over GST control) | 1.33 fold enrichment (6-mer frequency, TF over GST control) | 1.29 fold enrichment (6-mer frequency, TF over GST control) | 1.39 fold enrichment (6-mer frequency, TF over GST control) | 1.18 fold enrichment (6-mer frequency, TF over GST control) | 1.24 fold enrichment (6-mer frequency, TF over GST control) | 1.33 fold enrichment (6-mer frequency, TF over GST control) |
| CCTTCT | 1.5 fold enrichment (6-mer frequency, TF over GST control) | 1.62 fold enrichment (6-mer frequency, TF over GST control) | 1.53 fold enrichment (6-mer frequency, TF over GST control) | 1.84 fold enrichment (6-mer frequency, TF over GST control) | 1.45 fold enrichment (6-mer frequency, TF over GST control) | 1.86 fold enrichment (6-mer frequency, TF over GST control) | 1.44 fold enrichment (6-mer frequency, TF over GST control) | 1.58 fold enrichment (6-mer frequency, TF over GST control) |
| CTATTC | 1.33 fold enrichment (6-mer frequency, TF over GST control) | 1.4 fold enrichment (6-mer frequency, TF over GST control) | 1.32 fold enrichment (6-mer frequency, TF over GST control) | 1.41 fold enrichment (6-mer frequency, TF over GST control) | 1.34 fold enrichment (6-mer frequency, TF over GST control) | 1.29 fold enrichment (6-mer frequency, TF over GST control) | 1.33 fold enrichment (6-mer frequency, TF over GST control) | 1.4 fold enrichment (6-mer frequency, TF over GST control) |
| TTGCCC | 1.3 fold enrichment (6-mer frequency, TF over GST control) | 1.41 fold enrichment (6-mer frequency, TF over GST control) | 1.43 fold enrichment (6-mer frequency, TF over GST control) | 1.38 fold enrichment (6-mer frequency, TF over GST control) | 1.38 fold enrichment (6-mer frequency, TF over GST control) | 1.22 fold enrichment (6-mer frequency, TF over GST control) | 1.35 fold enrichment (6-mer frequency, TF over GST control) | 1.23 fold enrichment (6-mer frequency, TF over GST control) |
| AATGCA | 1.3 fold enrichment (6-mer frequency, TF over GST control) | 1.28 fold enrichment (6-mer frequency, TF over GST control) | 1.28 fold enrichment (6-mer frequency, TF over GST control) | 1.23 fold enrichment (6-mer frequency, TF over GST control) | 1.3 fold enrichment (6-mer frequency, TF over GST control) | 1.31 fold enrichment (6-mer frequency, TF over GST control) | 1.25 fold enrichment (6-mer frequency, TF over GST control) | 1.37 fold enrichment (6-mer frequency, TF over GST control) |
| ATCCCT | 1.33 fold enrichment (6-mer frequency, TF over GST control) | 1.35 fold enrichment (6-mer frequency, TF over GST control) | 1.23 fold enrichment (6-mer frequency, TF over GST control) | 1.41 fold enrichment (6-mer frequency, TF over GST control) | 1.14 fold enrichment (6-mer frequency, TF over GST control) | 1.37 fold enrichment (6-mer frequency, TF over GST control) | 1.21 fold enrichment (6-mer frequency, TF over GST control) | 1.23 fold enrichment (6-mer frequency, TF over GST control) |
| ATTTTG | 1.24 fold enrichment (6-mer frequency, TF over GST control) | 1.29 fold enrichment (6-mer frequency, TF over GST control) | 1.2 fold enrichment (6-mer frequency, TF over GST control) | 1.09 fold enrichment (6-mer frequency, TF over GST control) | 1.14 fold enrichment (6-mer frequency, TF over GST control) | 1.2 fold enrichment (6-mer frequency, TF over GST control) | 1.1 fold enrichment (6-mer frequency, TF over GST control) | 1.24 fold enrichment (6-mer frequency, TF over GST control) |
| CCTACT | 1.7 fold enrichment (6-mer frequency, TF over GST control) | 1.53 fold enrichment (6-mer frequency, TF over GST control) | 1.7 fold enrichment (6-mer frequency, TF over GST control) | 1.49 fold enrichment (6-mer frequency, TF over GST control) | 1.35 fold enrichment (6-mer frequency, TF over GST control) | 1.82 fold enrichment (6-mer frequency, TF over GST control) | 1.77 fold enrichment (6-mer frequency, TF over GST control) | 1.73 fold enrichment (6-mer frequency, TF over GST control) |
| TAATCT | 1.39 fold enrichment (6-mer frequency, TF over GST control) | 1.32 fold enrichment (6-mer frequency, TF over GST control) | 1.43 fold enrichment (6-mer frequency, TF over GST control) | 1.34 fold enrichment (6-mer frequency, TF over GST control) | 1.5 fold enrichment (6-mer frequency, TF over GST control) | 1.46 fold enrichment (6-mer frequency, TF over GST control) | 1.28 fold enrichment (6-mer frequency, TF over GST control) | 1.37 fold enrichment (6-mer frequency, TF over GST control) |
| TGCTGG | 1.2 fold enrichment (6-mer frequency, TF over GST control) | 1.22 fold enrichment (6-mer frequency, TF over GST control) | 1.07 fold enrichment (6-mer frequency, TF over GST control) | 1.15 fold enrichment (6-mer frequency, TF over GST control) | 1.13 fold enrichment (6-mer frequency, TF over GST control) | 1.07 fold enrichment (6-mer frequency, TF over GST control) | 1.11 fold enrichment (6-mer frequency, TF over GST control) | 1.06 fold enrichment (6-mer frequency, TF over GST control) |
